Laboratory results taken from PubChem BioAssay (NCATS).
Inconclusive results are not listed. Entries that show only a call come without a potency. Unmarked numbers belong to inactive results. The source made the active and inactive calls. The call rests on the fitted dose curve; in most records, active means well fitted inhibition curve with a large enough effect; inconclusive means small, poorly fitted or top-dose-only effect; inactive means no such curve, though single readings can be large or run the other way. Where a SMILES comes first, the peptide text is derived from it. Bridges are numbered along the chain shown (N, C = ends). [ ]: non-standard residue; d: D form. The star is where a group is joined. AFC = O=c1cc(C(F)(F)F)c2ccc(N*)cc2o1; X1 = CCC(C)C(N)C1=NC(C(=O)*)CS1; dOrn = NCCC[C@@H](N)C(=O)O

system: Zika virus NS2B-NS3 protease (unlinked complex); assay: Primary screen GU Rhodamine qHTS for Zika virus inhibitors: Unlinked NS2B-NS3 protease assay (AID 1347159); conditions: Recombinant ZIKV NS2B-NS3 protease, Rhodamine110 substrate fluorescence; series mostly up to 107 µM; further: nearly all actives have a fitted effect of over 60% in size
Method in brief: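 In dose–response format, inhibition of unlinked protease (25 nM) was measured with 1.5 microM bis-peptide Rhodamine110 substrate. Aprotinin served as the intraplate control.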

SMILES	Potency	activity change, negative = inhibition
C=C1CC23CC1(O)CCC2C1=CC2OC(=O)C(C)(C2O)C1C3C(=O)O (stereo not given)	inactive	–
COc1ccc([C@H]2Cc3cccc(O)c3C(=O)O2)cc1	inactive	–
COC1=CC(=O)C[C@@H](C)[C@]12Oc1cc(OC)cc(OC)c1C2=O	inactive	–
CC(C)CNC(=O)/C=C/CCCCc1ccc2c(c1)OCO2	inactive	–
CC1CCC2C(C)(C)C(O)CCC2(C)C12Cc1c(O)cc3c(c1O2)CN(C(CCC(N)=O)C(=O)O)C3=O (stereo not given)	inactive	–
Nc1nonc1C(=Nc1ccc(F)c(Cl)c1)NO	inactive	–
COC1CC(=O)C23C(=O)NC(CC(C)C)C2C(C)C(C)=CC3/C=C(\C)CCC1O (stereo not given)	inactive	–
CNC(=O)Nc1ccc(OC)c(NC(=O)NC(=O)c2cc(F)c(F)cc2Cl)c1	inactive	–
C=CC(C)(O)CO[C@@H]1O[C@H](CO)[C@@H](O)[C@H](O)[C@H]1O (stereo not given in full)	inactive	–
Nc1ccn([C@@H]2C(F)=C(CO)[C@@H](O)[C@H]2O)c(=O)n1	inactive	–
CC(C)=CCCC1(C)Oc2cc3c(c4c2C2C(O4)C(C)(O)CCC21)CN(C(CCC(=O)O)C(=O)O)C3=O (stereo not given)	inactive	–
CC[C@H](/C=C/[C@@H](C)[C@H]1CC[C@H]2[C@@H]3CC=C4C[C@@H](O)CC[C@]4(C)[C@H]3CC[C@]12C)C(C)C	–	1.47% [at 11.5 µM]
CCC(C)C(N)C1=NC(C(=O)N[C@@H](CC(C)C)C(=O)N[C@H](CCC(=O)O)C(=O)N[C@H](C(=O)N[C@H]2CCCCNC(=O)[C@H](CC(N)=O)NC(=O)[C@@H](CC(=O)O)NC(=O)[C@H](Cc3cnc[nH]3)NC(=O)[C@@H](Cc3ccccc3)NC(=O)[C@H]([C@@H](C)CC)NC(=O)[C@@H](CCCN)NC2=O)[C@@H](C)CC)CS1 (stereo not given in full) (X1-L[dE]IK[dOrn]I[dF]H[dD]N; lactam 4-C)	inactive	–
CC(=O)O[C@H](C[C@@H](C)[C@H]1C(=O)[C@H](O)[C@@]2(C)[C@@H]3CCC4C(C)(C)[C@@H](O[C@@H]5OC[C@H](O)[C@H](O)[C@H]5O)CC[C@@]45C[C@@]35CC[C@]12C)[C@@H]1OC1(C)C (stereo not given in full)	inactive	–
NC(=O)c1ccc(OCC2NC(=O)C3CCCN3C2=O)cc1 (stereo not given)	inactive	–
CC(=O)NCCCCn1c2c(c3ccccc31)C(=O)NCC2	inactive	–
NC(=O)c1cccc(-c2cc(O)cc(OC(=O)NC3CCCCC3)c2)c1	inactive	–
O=C(NCC(=O)N1CC[C@H](NC2CCC(O)(c3ccc(-c4ncccn4)cn3)CC2)C1)c1cccc(C(F)(F)F)c1 (stereo not given in full)	inactive	–
O=c1c2cccnc2n(-c2cccc([N+](=O)[O-])c2)c(=O)n1Cc1ccncc1	inactive	–
CC(=O)O[C@H]1[C@H](Oc2ccccc2COC(=O)C2(O)C=CCCC2=O)O[C@H](CO)[C@@H](O)[C@@H]1O (stereo not given in full)	inactive	–

SMILES	Potency	activity change, negative = inhibition
C=C1C(=O)O[C@H]2[C@H]1[C@@H](OC(=O)C(C)CO)C[C@@]1(C)[C@H](O)CCC(=O)[C@H]21 (stereo not given in full)	inactive	–
COc1ccc(C)c2sc(NC(=O)c3ccncc3)nc12	inactive	–
C[C@@H]1CC[C@H]2C(C)(C)[C@H](O)[C@H](O)C[C@]2(C)[C@@]12Cc1c(O)cc3c(c1O2)CNC3=O	inactive	–
CC12CC34C=CC(=O)C(C)(CCC(=O)O)C3C(CC1C4)O2 (stereo not given)	inactive	–
Nc1c(Br)cc(Br)cc1CNC1CCC(O)CC1 (stereo not given)	inactive	–
CCn1nnnc1NCc1ccc(C(C)C)cc1	inactive	–
COc1ccc2c(c1)O[C@H](O[C@@H]1O[C@H](CO)[C@@H](O)[C@H](O)[C@H]1O)C(=O)N2	inactive	–
COc1cc(/C=C/C(=O)O[C@H]2[C@H](OC(=O)/C=C/c3cc(OC)c(O)c(OC)c3)O[C@H](CO[C@@H]3O[C@H](CO)[C@@H](O)[C@H](O)[C@H]3O)[C@@H](O)[C@@H]2O)ccc1O	inactive	–
CC1NC(=O)CNC(=O)C(C(C)C)NC(=O)C2CCCN2C(=O)C(C(C)C)NC(=O)C(Cc2c[nH]c3ccccc23)NC1=O (stereo not given) (cyclo(GAWVPV); configuration not given here)	inactive	–
CCC(C)C(=O)O[C@@H]1[C@@H](O)[C@@H](O[C@H]2O[C@H](CO)[C@@H](O)[C@H](O)[C@H]2O)O[C@H](CO)[C@H]1O (stereo not given in full)	inactive	–
CC(=O)O[C@@H]1[C@@H](OC(=O)/C=C/c2ccccc2)[C@H](C)O[C@@H](O[C@H]2[C@@H]3C=CO[C@@H](O[C@@H]4O[C@H](CO)[C@@H](O)[C@H](O)[C@H]4O)[C@@H]3[C@@]3(CO)O[C@@H]23)[C@@H]1OC(C)=O	inactive	–
CC(=O)N[C@@H](CC(C)C)C(=O)N[C@@H](CCC(=O)O)C(=O)N[C@@H](CCC(=O)O)C(=O)N[C@@H](CC(=O)O)C(=O)Nc1ccc2c(C(F)(F)F)cc(=O)oc2c1 (Ac-LEED-{AFC})	inactive	–
C[C@]1(OC(=O)/C=C/c2ccccc2)C[C@H](O)[C@]2(O)C=CO[C@@H](O[C@@H]3O[C@H](CO)[C@@H](O)[C@H](O)[C@H]3O)C12 (stereo not given in full)	inactive	–
CCOC(=O)[C@H](CCc1ccccc1)N[C@@H](C)C(=O)N1C2CCCCC2C[C@H]1C(=O)O (stereo not given in full)	inactive	–
COc1cc2c(cc1O)C1(Cc3ccc4c(c3C1=O)OCO4)N(C)CC2 (stereo not given)	inactive	–
Nc1nc(CC(=O)Nc2ccc(CCNCC(O)c3ccccc3)cc2)cs1 (stereo not given)	inactive	–
COC(=O)C1=CO[C@@H](O[C@@H]2O[C@H](CO)[C@@H](O)[C@H](O)[C@H]2O)[C@@H]2[C@@H](C)[C@@H](O)C[C@H]12	inactive	–
CC(NCc1ccc(OCc2cccc(F)c2)cc1)C(N)=O (stereo not given)	inactive	–
Cc1cc(N2CCCCC2)nc2ccccc12	inactive	–
CCCn1cnc2c(NCc3ccccc3)nc(N[C@H](CC)CO)nc21	inactive	–
